Screening data deposited in PubChem by several laboratories.
This is a sample that favours compounds with a hit; in the whole collection about 27% have one here.
sEH inhibitor = soluble epoxide hydrolase inhibitors, primary screen, biochemical, human sEH; Bifunctional epoxide hydrolase 2 (Homo sapiens), P34913; recombinant human sEH enzymatic activity assay; inhibition, % at 2 µM; actives 0.34% (n = 91,000); in the data active = inhibition above about 80%
CYP2C19 inhib = blockers of cytochrome P450 2C19 activity – biochemical, luminescence, ADME assay, primary screen; CYP2C19 Supersomes, luciferin-H EGE luminescence, 30 min; P33261; actives 21% (n = 96,000); inhibition, % at 5 µM;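 active = CYP2C19 inhibition above a set limit at 5 µM in the primary screen, cut at about 50% in these data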;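 note: plate controls were negative control wells for no effect and 2.5 mM tranylcypromine positive control for full effect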
Target sequence (P33261 whole entry, looked up): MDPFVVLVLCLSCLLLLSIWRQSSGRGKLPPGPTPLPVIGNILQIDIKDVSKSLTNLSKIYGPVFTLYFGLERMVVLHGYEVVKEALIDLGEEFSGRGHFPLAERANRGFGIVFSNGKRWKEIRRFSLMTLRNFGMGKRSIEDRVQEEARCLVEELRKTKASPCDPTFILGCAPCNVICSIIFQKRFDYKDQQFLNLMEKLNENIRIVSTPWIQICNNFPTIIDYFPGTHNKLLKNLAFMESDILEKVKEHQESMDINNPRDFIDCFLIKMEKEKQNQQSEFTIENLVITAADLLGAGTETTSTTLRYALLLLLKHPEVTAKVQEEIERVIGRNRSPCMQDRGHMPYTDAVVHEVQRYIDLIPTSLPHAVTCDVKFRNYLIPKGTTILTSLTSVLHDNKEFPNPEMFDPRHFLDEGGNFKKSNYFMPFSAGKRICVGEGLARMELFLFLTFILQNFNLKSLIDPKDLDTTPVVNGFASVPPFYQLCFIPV
CYP2C19 act = human CYP2C19 activators, primary screen, biochemical, luminescence; recombinant CYP2C19, luciferin-H EGE luminescence; stronger effect = higher value; 0 = fully inhibited enzyme, 1 = untreated enzyme; activation factor at 5 µM; 96,000 tested, under 10 active;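 active = activation factor of at least 2 at 5 µM in the primary screen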;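 note: 0 = wells with 2.5 mM tranylcypromine and 1 = vehicle-only wells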
CYP2C9 inhib = blockers of cytochrome P450 2C9 activity – biochemical, luminescence, ADME assay, primary screen. P11712. CYP2C9 Supersomes, luciferin-H conversion. inhibition, % at 5 µM. actives 20% (n = 96,000);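 active = blocking of liver enzyme CYP2C9 beyond about 50% at 5 µM, limit read from the data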
sEH activator = soluble epoxide hydrolase activators, primary screen, biochemical, human sEH | Bifunctional epoxide hydrolase 2 (Homo sapiens), P34913 | purified human sEH enzymatic activity, activator screen | activation, % at 2 µM | actives 0.04% (n = 91,000); in the data active = activation above about 37%
CYP2C9 act = human CYP2C9 activators, primary screen, biochemical, luminescence; Cytochrome P450 2C9 (Homo sapiens), P11712; recombinant CYP2C9, luciferin-H conversion; stronger effect = higher value; factor 1 = untreated enzyme, 0 = blocked; activation factor at 5 µM; actives 1.4% (n = 96,000); AID 1024, 2008;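 active = activation factor of 2 or more for CYP2C9 at a 5 µM dose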;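 note: 0 = sulfaphenazole-blocked wells and 1 = vehicle-only wells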
The depositor's hits bear a star; nt = not tested or not shown.

SMILES	sEH inhibitor	CYP2C19 inhib	CYP2C19 act	CYP2C9 inhib	sEH activator	CYP2C9 act
O=c1[nH]c(=O)n(-c2ccccc2Cl)c(O)c1C=NCCN1CCCCC1	6	-2	1	-20	-6	1.2
O=P(OCC(F)(F)C(F)F)(N1CCCCC1)N1CCCCC1	-9	-8	1.1	-10	6	1.1
Cc1nn(C2CCOC(C)(C)C2)c2c1C(c1ccc(OC(C)C)cc1)SCC(=O)N2 (stereo unspecified)	1	-8	1.1	-1	0	1
O=C(Cc1ccccc1)Oc1ccc(N2C(=O)CCC2=O)cc1	-5	3	1	10	6	0.9
Oc1ccc(Br)cc1CN1CCN(c2ccccc2)CC1	-10	24	0.8	64*	12	0.4
Oc1ccc(/C=N/NP(=S)(c2ccccc2)c2ccccc2)cc1O	-2	90*	0.1	99*	5	0
COCCOC(=O)C1=C(N)Oc2c(c(=O)oc3ccccc23)[C@@]12C(=O)Nc1ccccc12	nt	-2	1	81*	nt	0.2
CC(=O)OC1(c2ccccc2)CCN(C)C(C)C1C (stereo unspecified)	0	nt	nt	nt	6	nt
CC(O)(CS(=O)(=O)c1ccccc1)C(=O)Nc1cccc(C(F)(F)F)c1 (stereo unspecified)	-1	69*	0.3	5	3	1
O=c1[nH]c(=O)n(Cc2ccc(F)cc2)c(O)c1C=NCC1CCCO1 (stereo unspecified)	-3	-10	1.1	-12	1	1.1
CC(C(=O)Nc1ccc(Br)cc1C(=O)c1ccccc1)N1CCOCC1 (stereo unspecified)	-13	61*	0.4	55*	16	0.5
CC(C)C1(C)N=C(c2ncccc2C(=O)O)NC1=O (stereo unspecified)	-12	0	1	-22	11	1.2
Cn1c2ccccc2c2c(C(=O)N3CCC4(CC3)OCCO4)cn(C3CCCCC3)c(=O)c21	0	51*	0.5	69*	1	0.3
O=C1CC(N2CCC(n3c(=O)[nH]c4ccccc43)CC2)C(=O)N1c1ccc(F)cc1 (stereo unspecified)	13	-2	1	-7	-12	1.1
CN(C)c1ccc2c(c1)N=C(c1ccco1)OP2(=S)N1CCOCC1 (stereo unspecified)	3	3	1	18	-3	0.8
Nc1ccc(C2(c3ccc(N)cc3)CN3CCC2CC3)cc1	-12	-14	1.1	-5	11	1.1
Cc1ccc2nc(-c3ccncc3)cc(C(=O)N3CCC4(CC3)OCCO4)c2c1	1	17	0.8	51*	2	0.5
COC(=O)CC1NC2CCCCC2NC1=O (stereo unspecified)	4	-10	1.1	-8	-1	1.1
O=C(CCn1c(=O)oc2ccccc21)N1CCC2(CC1)OCCO2	-6	44	0.6	-9	6	1.1
O=c1c2ccccc2nc(-c2ccccc2)n1-n1cccc1	-3	53*	0.5	57*	3	0.4
CCOc1ccc(C2C(C#N)=C(N)Oc3c2c(=O)oc2ccccc32)cc1 (stereo unspecified)	0	9	0.9	83*	2	0.2
CCN1C(=O)c2ccccc2Sc2ccc(C(=O)N3CCC4(CC3)OCCO4)cc21	nt	6	0.9	83*	nt	0.2
Cc1ccc2c(c1)C1CN(C)CCC1N2C(=O)Nc1cccc(Cl)c1 (stereo unspecified)	14	11	0.9	11	-14	0.9
CC(C)NS(=O)(=O)c1ccc(OCC(=O)N2CCN(Cc3ccc4c(c3)OCO4)CC2)c(Cl)c1	10	71*	0.3	18	-8	0.8
CCC(C)C1N=C(c2ccccc2)c2cc(Cl)ccc2N(CC(=O)NCc2ccco2)C1=O (stereo unspecified)	-10	-9	1.1	-3	7	1
SMILES	sEH inhibitor	CYP2C19 inhib	CYP2C19 act	CYP2C9 inhib	sEH activator	CYP2C9 act
CCCCn1c(O)c(C(CC)=NC(C)c2ccccc2)c(=O)[nH]c1=O (stereo unspecified)	4	71*	0.3	91*	-1	0.1
CCN(c1ccc(C(O)(C(=O)OC)C(F)(F)F)cc1)S(=O)(=O)c1ccc(C)cc1 (stereo unspecified)	-6	49	0.5	45	4	0.6
CCCCN=Cc1c(O)n(-c2c(C)cc(C)cc2C)c(=O)[nH]c1=O	-4	39	0.6	-15	3	1.1
O=C(c1ccccc1F)c1cn(Cc2ccccc2)c2ccccc12	-16	60*	0.4	2	18	1
C(#CCN1CCOCC1)COC/C=C/c1ccccc1	-4	45	0.6	-1	2	1
Cc1nn(Cc2ccccc2)c(C)c1C(=O)OCC(=O)NCc1ccco1	-4	60*	0.4	70*	-2	0.3
Cc1cc(S(=O)(=O)NCC(C)C)ccc1OCC(=O)N1CCN(Cc2ccccc2)CC1	4	50*	0.5	66*	-2	0.3
COc1cccc(N2CCN(Cc3ccc(Cl)cc3)CC2)c1	-11	88*	0.1	72*	12	0.3
COc1ccc2c(c1)c(C(=O)CN1CCC3(CC1)OCCO3)c(C)n2Cc1ccccc1	-28	15	0.8	16	31	0.8
CC1(C)C2CC=C(CN3CCC(O)CC3)C1C2 (stereo unspecified)	0	3	1	13	1	0.9
O=S(=O)(c1ccccc1)N1CCCCC1c1cccnc1 (stereo unspecified)	6	52*	0.5	6	-7	0.9
CCCCn1c(O)c(C(C)=NC(C)c2ccccc2)c(=O)[nH]c1=O (stereo unspecified)	9	54*	0.5	77*	-8	0.2
COc1ccccc1/C=C1/C(=N/O)C2CCN1CC2	nt	91*	0.1	-5	nt	1
CCCCn1c(=O)c(C(=O)NCc2ccncc2)c(O)c2ccccc21	8	92*	0.1	100*	-10	0
COc1cccc(N2CCN(Cc3cccc(Cl)c3)CC2)c1	nt	95*	0.1	79*	nt	0.2
N#Cc1cc2c(nc1SCC(=O)Nc1ccc(Cl)cc1)C1CCN2CC1	nt	92*	0.1	84*	nt	0.2
O=C(CCS(=O)(=O)c1ccc(Br)cc1)N1CCC2(CC1)OCCO2	nt	11	0.9	14	nt	0.9
Nc1ccccc1C(=O)c1ccccc1	-8	24	0.8	4	12	1
